Active and inactive are the calls of the source.
How the values were obtained:
[1] = system: PRMT1 (protein arginine N-methyltransferase 1); test: small molecules binding arginine methyltransferase PRMT1 – biochemical, small-molecule microarray, 635 nm fluorescence, primary screen (AID 1088); conditions: higher = more signal;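 also: binding of Prmt1 protein to compounds spotted on small-molecule microarray slides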
[2] = growth effects on S. cerevisiae YJM789 – YJM789 clinical isolate, OD600, 24 h, basal, primary screen (AID 1089); conditions: higher = more signal, called active from +8 up or from −8 down;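 also: growth of clinical yeast isolate S. cerevisiae YJM 789 seeded 1000 cells per well; test concentration not given here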
[3] = S. pombe growth modifiers, basal conditions – strain 972, OD600, 24 h, no modulator, primary screen (AID 1090);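 also: basal condition with compound alone and no growth modifier present; test concentration not given here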; conditions: S. pombe 972 growth, higher = more signal, called active from +8 up or from −8 down
[4] = budding yeast growth modifiers under rapamycin – strain BY4716, OD600, 96 h, primary screen (AID 1091); also: test concentration not given here; conditions: S. cerevisiae BY4716 + rapamycin, higher = more signal, called active from +8 up or from −8 down
[5] = target: Torsin-1A-interacting protein 2 (Homo sapiens) (UniProt Q8NFQ8); test: small molecules binding lysate-expressed LULL1 – cell lysate, human LULL1 lysate, 635/667 nm fluorescence, primary screen (AID 1092); conditions: small-molecule microarray, hLULL1 lysate binding, 635 nm fluorescence; higher = more signal;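 also: probe is lysate of COS7 cells overexpressing human LULL1; score merges per-feature 667 nm fluorescence with signal-to-noise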
[6] = optical density change of DRC41 E. coli – strain DRC41, OD650, 24 h, E. coli filamentation project, primary screen (AID 1093);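 also: MC1000 strain lacking acrAB efflux and sulA so SOS filamentation is blocked; test concentration not given here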; conditions: E. coli DRC41 growth, higher = more signal, called active from +8 up or from −8 down
[7] = probe aLefty2 binding to arrayed compounds – biochemical, biotinylated probe, 635/667 nm fluorescence, primary screen (AID 1094); conditions: small-molecule microarray, higher = more signal;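 also: score merges spot fluorescence near 667 nm with spot signal-to-noise ratio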
[8] = system: Noggin (protein binding on small-molecule microarray); test: small molecules binding Noggin protein – biochemical, 635/667 nm fluorescence, primary screen (AID 1095); conditions: 635 nm fluorescence, higher = more signal;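 also: score merges 667 nm feature fluorescence with signal to noise over triplicate slides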
[9] = target: Neurogenic locus notch homolog protein 3 (Homo sapiens) (UniProt Q9UM47); test: small molecules binding NOTCH3 protein – biochemical, 635/667 nm fluorescence, primary screen (AID 1096); conditions: small-molecule microarray, 635 nm fluorescence, higher = more signal
[10] = probe aEGFR binding to arrayed compounds – biochemical, biotinylated probe, 635/667 nm fluorescence, primary screen (AID 1097); conditions: small-molecule microarray, higher = more signal;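 also: probe is a biotinylated anti-EGFR antibody binding compounds printed on slides; score combines fluorescence near 667 nm and signal to noise of each spot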
[11] = system: Plasmodium falciparum Sir2 (PF13_0152, Sir2A); test: Plasmodium falciparum Sir2A binding compounds – biochemical, small-molecule microarray, 635 nm fluorescence, primary screen (AID 1098); conditions: fluorescence 635 nm, higher = more signal;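 also: score merges spot fluorescence intensity with its signal-to-noise ratio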
[12] = probe aDKK1 binding to arrayed compounds – biochemical, biotinylated probe, 635/667 nm fluorescence, primary screen (AID 1099); conditions: small-molecule microarray, higher = more signal;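 also: score merges 667nm spot fluorescence with signal to noise across triplicate slides; reference of the scale not given here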
[13] = probe aCHRDL2 binding to arrayed compounds – biochemical, biotinylated probe, 635/667 nm fluorescence, primary screen (AID 1100); conditions: small-molecule microarray, higher = more signal
[14] = change in splice reporter luminescence, either direction, cell-based, HEK293, spliceosome inhibition project, primary screen (AID 1101); conditions: HEK293 splicing luciferase reporter, 24 h, higher = more signal, called active from +8 up or from −8 down;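 also: HEK293 cells carrying a splicing-competent luciferase reporter gene; test concentration not given here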
[15] = target: Fibroblast growth factor 10 (Homo sapiens) (UniProt O15520); test: compounds binding fibroblast growth factor 10 – biochemical, small-molecule microarray, 635 nm fluorescence, primary screen (AID 1102); conditions: FGF10 binding, fluorescence 635 nm, higher = more signal
[16] = system: glycogen synthase kinase-3 (GSK3A per assay name; protocol says GSK3B); test: compounds binding glycogen synthase kinase-3 – biochemical, small-molecule microarray, 635 nm fluorescence, GSK3A, primary screen (AID 1103); conditions: fluorescence 635 nm, higher = more signal; also: the record names both GSK3A and GSK3B
[17] = target: Epidermal growth factor receptor (Homo sapiens) (UniProt P00533); test: compounds binding epidermal growth factor receptor – biochemical, small-molecule microarray, 635 nm fluorescence, primary screen (AID 1104); conditions: EGFR binding, higher = more signal;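 also: score merges 667 nm emission intensity with spot signal to noise over triplicate slides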
[18] = target: Follistatin-related protein 3 (Homo sapiens) (UniProt O95633); test: compounds binding follistatin-related protein 3 – biochemical, small-molecule microarray, 635 nm fluorescence, primary screen (AID 1105); conditions: FSTL3 binding, higher = more signal;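 also: score merges emission near 667 nm and signal to noise per printed spot across three slides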
[19] = target: Dickkopf-related protein 1 (Homo sapiens) (UniProt O94907); test: small molecules binding DKK1 protein – biochemical, small-molecule microarray, 635 nm fluorescence scan, primary screen (AID 1106); conditions: higher = more signal;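 also: score merges emission near 667 nm with signal to noise over three replicate slides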
[20] = system: Inhibin beta A chain (activin A); test: small molecules binding activin A – biochemical, small-molecule microarray, 635 nm fluorescence scan, primary screen (AID 1107); conditions: INHBA, higher = more signal;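 also: mouse activin A protein probed at 4.33 µg/mL on printed slides; score merges bound-protein fluorescence near 667 nm with spot signal-to-noise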

Dickkopf-related protein 1 (Homo sapiens), sequence (O94907 whole entry, looked up): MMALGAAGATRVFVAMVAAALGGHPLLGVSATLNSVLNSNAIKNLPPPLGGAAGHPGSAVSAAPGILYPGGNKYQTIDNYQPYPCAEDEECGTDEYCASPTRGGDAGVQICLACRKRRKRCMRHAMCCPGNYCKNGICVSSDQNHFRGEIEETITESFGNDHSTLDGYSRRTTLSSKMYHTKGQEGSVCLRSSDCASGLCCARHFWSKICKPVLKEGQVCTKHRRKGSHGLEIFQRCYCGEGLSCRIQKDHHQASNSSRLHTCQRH
Torsin-1A-interacting protein 2 (Homo sapiens), sequence (Q8NFQ8 whole entry, looked up): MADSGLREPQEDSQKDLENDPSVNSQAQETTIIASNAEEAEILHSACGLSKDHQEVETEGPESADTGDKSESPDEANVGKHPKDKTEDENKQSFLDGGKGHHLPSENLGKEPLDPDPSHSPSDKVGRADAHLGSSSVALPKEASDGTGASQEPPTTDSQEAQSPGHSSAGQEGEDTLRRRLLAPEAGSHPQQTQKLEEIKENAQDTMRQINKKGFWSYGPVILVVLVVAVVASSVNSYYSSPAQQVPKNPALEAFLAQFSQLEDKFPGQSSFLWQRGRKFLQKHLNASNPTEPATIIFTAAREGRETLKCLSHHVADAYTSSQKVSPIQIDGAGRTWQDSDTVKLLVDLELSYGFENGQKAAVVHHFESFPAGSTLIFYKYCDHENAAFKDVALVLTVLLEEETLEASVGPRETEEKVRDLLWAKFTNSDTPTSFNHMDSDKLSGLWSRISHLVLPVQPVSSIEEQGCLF
Fibroblast growth factor 10 (Homo sapiens), sequence (O15520 whole entry, looked up): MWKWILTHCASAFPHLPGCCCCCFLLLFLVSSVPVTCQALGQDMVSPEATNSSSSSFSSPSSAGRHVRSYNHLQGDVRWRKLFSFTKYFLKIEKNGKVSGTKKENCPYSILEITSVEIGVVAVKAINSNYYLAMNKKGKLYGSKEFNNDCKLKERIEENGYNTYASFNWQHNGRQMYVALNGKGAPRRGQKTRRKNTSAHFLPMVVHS
Neurogenic locus notch homolog protein 3 (Homo sapiens), sequence (Q9UM47 whole entry, looked up): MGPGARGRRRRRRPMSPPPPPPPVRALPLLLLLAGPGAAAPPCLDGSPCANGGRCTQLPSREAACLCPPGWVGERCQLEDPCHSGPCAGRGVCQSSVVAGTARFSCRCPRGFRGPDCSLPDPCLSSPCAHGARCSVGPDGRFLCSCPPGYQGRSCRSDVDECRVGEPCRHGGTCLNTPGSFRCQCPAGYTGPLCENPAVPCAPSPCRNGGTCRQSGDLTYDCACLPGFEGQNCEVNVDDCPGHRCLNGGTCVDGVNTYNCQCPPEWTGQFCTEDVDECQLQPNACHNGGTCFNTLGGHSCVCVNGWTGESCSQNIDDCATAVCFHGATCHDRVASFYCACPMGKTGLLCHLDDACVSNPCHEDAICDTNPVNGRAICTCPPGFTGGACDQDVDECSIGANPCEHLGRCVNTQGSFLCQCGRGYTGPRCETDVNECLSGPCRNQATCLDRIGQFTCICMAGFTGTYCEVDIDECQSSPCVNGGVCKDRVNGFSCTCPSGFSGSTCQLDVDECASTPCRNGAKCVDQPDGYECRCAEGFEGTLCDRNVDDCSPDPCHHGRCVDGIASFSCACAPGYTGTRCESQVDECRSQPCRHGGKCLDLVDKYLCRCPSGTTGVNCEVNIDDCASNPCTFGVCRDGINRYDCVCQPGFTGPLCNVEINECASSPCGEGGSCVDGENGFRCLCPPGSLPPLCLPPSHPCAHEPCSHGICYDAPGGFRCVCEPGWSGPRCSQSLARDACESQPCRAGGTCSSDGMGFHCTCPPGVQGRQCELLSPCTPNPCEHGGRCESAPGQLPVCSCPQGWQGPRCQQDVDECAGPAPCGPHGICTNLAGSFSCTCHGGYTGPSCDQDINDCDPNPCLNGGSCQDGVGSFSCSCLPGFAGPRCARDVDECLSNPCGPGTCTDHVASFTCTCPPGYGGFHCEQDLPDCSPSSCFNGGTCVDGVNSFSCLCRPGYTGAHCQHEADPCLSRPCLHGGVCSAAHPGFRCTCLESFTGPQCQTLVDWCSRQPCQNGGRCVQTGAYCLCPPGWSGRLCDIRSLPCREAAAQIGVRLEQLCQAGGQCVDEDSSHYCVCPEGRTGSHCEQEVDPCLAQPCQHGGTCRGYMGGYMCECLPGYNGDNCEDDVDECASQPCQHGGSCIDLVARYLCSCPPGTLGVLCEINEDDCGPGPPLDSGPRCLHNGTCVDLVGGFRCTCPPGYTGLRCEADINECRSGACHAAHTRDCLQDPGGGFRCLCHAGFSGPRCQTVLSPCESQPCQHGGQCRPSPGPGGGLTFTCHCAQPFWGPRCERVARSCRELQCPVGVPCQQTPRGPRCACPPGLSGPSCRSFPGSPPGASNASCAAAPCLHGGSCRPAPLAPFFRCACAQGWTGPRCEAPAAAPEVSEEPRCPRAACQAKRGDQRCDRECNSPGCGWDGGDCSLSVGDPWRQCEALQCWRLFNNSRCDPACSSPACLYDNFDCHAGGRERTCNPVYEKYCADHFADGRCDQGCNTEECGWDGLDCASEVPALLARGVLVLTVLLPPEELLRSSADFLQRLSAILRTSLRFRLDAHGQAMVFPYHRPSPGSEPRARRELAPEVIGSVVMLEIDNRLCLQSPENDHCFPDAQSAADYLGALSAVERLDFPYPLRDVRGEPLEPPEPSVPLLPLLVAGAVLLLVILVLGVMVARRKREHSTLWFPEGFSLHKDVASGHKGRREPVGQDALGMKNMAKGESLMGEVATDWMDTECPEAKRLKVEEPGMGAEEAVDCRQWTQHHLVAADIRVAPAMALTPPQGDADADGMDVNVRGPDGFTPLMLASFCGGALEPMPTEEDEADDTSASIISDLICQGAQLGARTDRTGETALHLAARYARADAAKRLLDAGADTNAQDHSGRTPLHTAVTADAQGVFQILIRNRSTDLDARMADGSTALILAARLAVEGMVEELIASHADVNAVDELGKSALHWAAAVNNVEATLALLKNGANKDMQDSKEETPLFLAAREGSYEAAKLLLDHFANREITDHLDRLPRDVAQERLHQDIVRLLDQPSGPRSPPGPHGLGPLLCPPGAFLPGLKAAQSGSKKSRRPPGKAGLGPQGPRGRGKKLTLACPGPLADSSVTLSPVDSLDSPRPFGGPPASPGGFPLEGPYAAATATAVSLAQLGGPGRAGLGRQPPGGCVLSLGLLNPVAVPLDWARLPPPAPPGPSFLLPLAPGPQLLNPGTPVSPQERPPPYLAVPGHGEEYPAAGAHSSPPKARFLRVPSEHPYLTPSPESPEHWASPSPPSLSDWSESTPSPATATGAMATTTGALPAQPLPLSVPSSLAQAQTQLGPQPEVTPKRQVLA
Follistatin-related protein 3 (Homo sapiens), sequence (O95633 whole entry, looked up): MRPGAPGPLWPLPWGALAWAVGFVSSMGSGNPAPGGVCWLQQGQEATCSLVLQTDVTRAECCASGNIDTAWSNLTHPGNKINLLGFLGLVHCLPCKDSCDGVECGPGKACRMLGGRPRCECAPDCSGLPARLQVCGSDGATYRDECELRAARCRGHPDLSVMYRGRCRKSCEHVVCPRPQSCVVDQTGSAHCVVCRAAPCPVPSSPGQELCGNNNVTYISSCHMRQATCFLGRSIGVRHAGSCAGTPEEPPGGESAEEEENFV
Epidermal growth factor receptor (Homo sapiens), sequence (P00533 whole entry, looked up): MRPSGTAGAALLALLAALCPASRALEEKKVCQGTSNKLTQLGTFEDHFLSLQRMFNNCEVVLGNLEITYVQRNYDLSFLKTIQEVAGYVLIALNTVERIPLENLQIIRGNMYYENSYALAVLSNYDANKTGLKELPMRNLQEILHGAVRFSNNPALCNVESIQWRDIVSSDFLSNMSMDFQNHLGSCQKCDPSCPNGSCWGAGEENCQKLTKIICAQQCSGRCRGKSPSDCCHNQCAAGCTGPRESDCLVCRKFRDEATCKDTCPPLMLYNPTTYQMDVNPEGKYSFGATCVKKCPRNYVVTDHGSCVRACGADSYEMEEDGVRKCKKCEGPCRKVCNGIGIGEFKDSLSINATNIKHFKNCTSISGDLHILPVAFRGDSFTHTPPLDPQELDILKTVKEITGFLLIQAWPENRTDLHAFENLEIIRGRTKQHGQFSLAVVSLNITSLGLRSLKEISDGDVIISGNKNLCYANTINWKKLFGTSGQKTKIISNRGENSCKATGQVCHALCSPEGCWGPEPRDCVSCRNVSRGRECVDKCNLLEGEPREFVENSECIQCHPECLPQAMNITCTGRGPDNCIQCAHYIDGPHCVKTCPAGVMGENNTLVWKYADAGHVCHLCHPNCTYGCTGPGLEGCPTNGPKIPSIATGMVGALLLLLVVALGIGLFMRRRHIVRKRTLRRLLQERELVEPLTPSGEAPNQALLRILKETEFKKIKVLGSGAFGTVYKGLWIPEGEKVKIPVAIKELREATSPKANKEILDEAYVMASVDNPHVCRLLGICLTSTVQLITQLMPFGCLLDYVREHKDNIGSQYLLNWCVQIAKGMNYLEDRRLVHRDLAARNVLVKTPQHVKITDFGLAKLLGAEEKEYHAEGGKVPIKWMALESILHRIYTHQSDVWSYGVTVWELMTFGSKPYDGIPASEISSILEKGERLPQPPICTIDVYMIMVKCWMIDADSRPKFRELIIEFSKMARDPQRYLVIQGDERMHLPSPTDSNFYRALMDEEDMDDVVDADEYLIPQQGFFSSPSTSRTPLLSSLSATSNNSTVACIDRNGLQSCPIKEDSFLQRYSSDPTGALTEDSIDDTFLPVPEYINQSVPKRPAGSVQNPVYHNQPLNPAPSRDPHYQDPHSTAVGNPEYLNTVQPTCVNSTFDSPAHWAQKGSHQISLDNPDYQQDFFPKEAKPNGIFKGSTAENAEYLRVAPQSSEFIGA

Row | SMILES | composite z-score [1] | z-score [2] | z-score [3] | z-score [4] | composite z-score [5] | z-score [6] | composite z-score [7] | composite z-score [8] | composite z-score [9] | composite z-score [10] | composite z-score [11] | composite z-score [12] | composite z-score [13] | z-score [14] | composite z-score [15] | composite z-score [16] | composite z-score [17] | composite z-score [18] | composite z-score [19] | composite z-score [20]
1 | C[C@H]1CC[C@@H](C(=O)O)N[C@@H]1c1ccc(C#Cc2ccccc2)cc1 | 1.52 | -26.4 (active) | -21.1 (active) | -3.15 (inactive) | 1.78 | 0.161 (inactive) | -0.0615 | 0.875 | 1.09 | 0.0651 | 0.194 | 0.0274 | -0.273 | 0.29 (inactive) | 1.24 | 1.1 | 0.935 | 1.31 | 1.07 | 1.01
2 | CCOC(=O)CCN1C(=O)[C@H]2[C@H]3[C@H](O)[C@H](O)CC(=NOCC=C(C)CCC=C(C)C)[C@@H]3CC[C@H]2C1=O | 0.316 | -1.28 (inactive) | 0.237 (inactive) | -0.44 (inactive) | 1.01 | 6.79 (inactive) | -0.197 | 0.742 | 0.808 | -0.0415 | 0.255 | 0.333 | -0.202 | 0.0459 (inactive) | 1.15 | 0.659 | 1.17 | 0.825 | 0.606 | -0.259
3 | COC(=O)[C@H](C)NC(=O)CCC1CC(OC(=O)NCc2ccc3c(c2)OCO3)CC2(CCCC(COC(=O)NCCCN3CCCC3=O)O2)O1 (stereo not given in full) | 1.45 | 0.395 (inactive) | 0.642 (inactive) | 0.502 (inactive) | 0.908 | -0.223 (inactive) | -0.155 | 0.424 | 1.1 | -0.0128 | 0.842 | -0.286 | -0.189 | 0.245 (inactive) | 0.601 | 1.28 | 0.638 | 0.856 | 1.41 | -0.109
4 | O=C1[C@H]2[C@H]3[C@H](O)[C@H](O)CC(=NOC[C@@H](O)COCc4ccco4)[C@@H]3CC[C@H]2C(=O)N1c1cccc(Oc2ccccc2)c1 | -0.76 | 0.321 (inactive) | -0.512 (inactive) | -0.86 (inactive) | -0.75 | 0.0129 (inactive) | 0.0474 | 0.0054 | -0.487 | -0.156 | -0.042 | -0.334 | -0.885 | -0.33 (inactive) | -0.25 | -0.91 | -0.094 | -0.213 | 0.461 | 0.831
5 | COc1ccc(OC[C@@H]2CC3[C@@H](c4ccc(Br)cc4)[C@H](C)CC[C@H]3C(=O)O2)cc1 (stereo not given in full) | 0.112 | -0.251 (inactive) | -2.64 (inactive) | 0.0176 (inactive) | 0.82 | -0.145 (inactive) | -0.158 | 0.991 | 0.509 | -0.159 | 0.353 | -0.436 | -0.727 | -0.823 (inactive) | 0.638 | -0.274 | 0.885 | 0.354 | 0.827 | 0.483
6 | CC(=O)OC[C@H]1O[C@H](CC=NOC(C)CN2CCCc3nc(C)c(C)cc32)C=C[C@@H]1OC(C)=O (stereo not given in full) | 1.19 | 0.489 (inactive) | 0.483 (inactive) | -0.344 (inactive) | 0.771 | 1.14 (inactive) | 0.0961 | 0.977 | 1.04 | 0.0473 | 0.104 | -0.104 | -0.457 | 0.184 (inactive) | 0.708 | 0.961 | 0.383 | 0.834 | 0.578 | 0.8
7 | COC(=O)[C@H](C)NC(=O)CCC1CC(OC(=O)NCc2cccc3ccccc23)CC2(CCCC(COC(=O)NCc3cccc(C(F)(F)F)c3)O2)O1 (stereo not given in full) | 1.41 | -2.05 (inactive) | -0.645 (inactive) | 0.523 (inactive) | 1.78 | -1.21 (inactive) | -0.139 | 0.6 | 1.09 | 0.151 | 0.988 | -0.0508 | -0.134 | -1.39 (inactive) | 0.908 | 0.611 | 0.473 | 0.677 | 0.303 | -0.108
8 | CC(C)(C)N1C(=O)[C@H]2[C@H]3[C@H](O)[C@H](O)CC(=NOC[C@@H](O)COCc4ccco4)[C@H]3CC[C@H]2C1=O | 0.446 | 0.009 (inactive) | 0.287 (inactive) | -0.229 (inactive) | 0.937 | 0.697 (inactive) | 0.0913 | -0.192 | -0.0654 | -0.12 | 0.732 | 0.486 | 0.708 | 1.13 (inactive) | 0.207 | -0.274 | -0.284 | -0.28 | -0.0956 | 0.0091
9 | COC(OC)[C@@H](C)[C@H](OC)[C@@H](C)[C@H](OC)c1ccccc1 | -0.478 | -1.94 (inactive) | -0.656 (inactive) | -0.213 (inactive) | -1.37 | 0.17 (inactive) | 0.308 | 0.467 | 0.181 | -0.117 | -0.15 | -0.185 | -0.449 | -1.31 (inactive) | 0.0549 | -0.485 | 0.231 | 0.327 | 0.392 | 0.499
10 | CC(C)=CCCC(C)=CCON=C1C[C@@H](O)[C@@H](O)[C@@H]2[C@@H]3C(=O)N(c4cccc(Oc5ccccc5)c4)C(=O)[C@@H]3CC[C@H]12 | 1.04 | 0.788 (inactive) | -0.0823 (inactive) | -0.407 (inactive) | 1.12 | 0.204 (inactive) | -0.138 | 0.485 | 0.782 | 0.0209 | 0.0643 | -0.183 | -0.2 | 0.467 (inactive) | 0.411 | 0.286 | 0.348 | 0.751 | 0.419 | 0.657
